Results taken from PubChem BioAssay AID2289 (National Center for Advancing Translational Sciences (NCATS), 2010).
About 3,300 (0.97%) of roughly 340,000 compounds were called active. Roughly 9% stayed inconclusive and do not appear here. The call rests on the fitted dose curve; in most records, active means well fitted inhibition curve with a large enough effect; inconclusive means small, poorly fitted or top-dose-only effect, or effect the other way; inactive means flat fitted curve, though single readings scatter. Some of the results follow.

Assay: qHTS Assay for Modulators of miRNAs and/or Inhibitors of miR-21; further: nearly all actives have a fitted effect of over 55% in size
Settings: HeLa miR-21-FLuc reporter, luciferase luminescence, 48 h; actives lower the signal
Summary of the method: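 Luminescence from a firefly luciferase reporter carrying a miR-21 binding site downstream, stably expressed under a CMV promoter in HeLa cells that make miR-21 endogenously, reports miRNA modulation after 48 h compound exposure up to approximately 40uM final.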
Potency means the concentration at half of the fitted maximal effect.

Potency, active:
Clc1ccccc1-c1nnc(-c2ccc3c(c2)OCO3)o1 0.585 µM, CCOC(=O)c1c(N)sc(-c2ccccc2)c1C 11.7 µM, COc1cc2ccccc2cc1C(=O)Nc1ccccc1Cl 1.85 µM, O=C(O)c1cccc(N/N=C/c2ccc(OC(F)(F)F)cc2)c1 0.0521 µM, Cc1cc(C(=O)NNC(=S)Nc2ccccc2C)cs1 1.65 µM, C(#Cc1ccccc1)Cn1nnc2ccccc21 13.1 µM, FC(F)(F)c1ccnc(Oc2ccc(C3=NCCS3)cc2)c1 1.65 µM, O=C(O)c1ccc(N/N=C/c2cc3ccccc3nc2Cl)cc1 3.29 µM, COCc1ccc(C(=O)N(C)CC2CCCN(CCc3ccc(OC)cc3)C2)o1 (centres undefined) 11.7 µM, O=c1[nH]n(CC2COC3(CCCCC3)O2)c(=O)c2ccccc12 (centres undefined) 16.5 µM, CCn1c2ccccc2c2nc3cc(C(=O)O)ccc3nc21 9.27 µM, O=C1CCn2nc(-c3ccc(Cl)cc3)cc2N1 6.56 µM, CCOC(=O)c1ccc2c(c1)nc(-c1ccccn1)n2CC 1.65 µM, COc1cccc2cc(CC(=O)c3ccc(C)cc3C)c(=O)oc12 11.7 µM, Cc1ccccc1OCC(=O)Nc1ccc2c(c1)OCCO2 6.56 µM, Nc1ccc2c(c1)sc1ccccc12 6.56 µM, COc1ccc2nc3sc(C(=O)NCc4cccs4)c(N)c3cc2c1 1.31 µM, CN(C(=O)c1cc(-c2ccccc2)on1)C1CCCCC1 2.07 µM, CC(C)CSc1nnc2c3ccccc3n(C)c2n1 1.31 µM, CC(C)=CCN1CCN(Cc2cnc(N3CCOCC3)s2)CC1CCO (centres undefined) 1.65 µM, Cc1cc(C(=O)N/N=C/c2ccccc2)c(C)o1 6.56 µM, O=C(CSc1ccccc1)NCCc1ccccc1 14.7 µM, COc1cc(/C=N/Nc2ccccc2C(F)(F)F)ccc1O 16.5 µM, Cc1ccc(NC(=O)c2ccc(=O)[nH]n2)cc1C 6.56 µM, O=[N+]([O-])c1ccccc1N/N=C1\CC2CC=CC12 (centres undefined) 16.5 µM, CCn1cnc2sc(C(=O)Nc3ccc4c(c3)OCO4)c(C)c2c1=O 3.16 µM, Cc1ccccc1OCc1nc2ccccc2c(=O)n1N 16.5 µM, Cc1[nH]n(C(N)=S)c(=O)c1N=Nc1ccc2ccccc2c1 1.47 µM, O=C(/C=C/c1nc2ccccc2s1)N1CCCCCC1 2.07 µM, Cc1ccc(SCC(=O)N2CCc3ccccc32)cc1 14.7 µM, C=CCn1c(NCc2ccc3c(c2)OCO3)nc2ccccc21 9.27 µM, CCOc1ccc(-c2cn3ccccc3n2)cc1[N+](=O)[O-] 2.93 µM, O=C(COC(=O)C1CC1)Nc1ccc(N=Nc2ccccc2)cc1 1.85 µM, CC(=O)c1sc(NC(=O)c2ccc(C(C)(C)C)cc2)nc1C 0.826 µM, N#Cc1ccccc1NC(=O)c1ccc2c(Cl)c3c(nc2c1)CCCC3 2.93 µM, COc1ccc(/C=N/n2c(N)nc3ccccc32)cc1OC 16.5 µM, COc1cccc(/C=C2\CCC(C3CCCC3)C2=O)c1OC (centres undefined) 4.14 µM, CN1CCN(C(=S)c2ccc(-c3cccc(Cl)c3Cl)o2)CC1 5.21 µM, O=C(Nc1ncccc1Cl)c1cc2ccccc2o1 0.656 µM, COc1ccc(Cl)c2c1[nH]c1nc(SCc3ccccn3)nnc12 1.65 µM, Cc1ccc2c(CNCc3ccco3)cc(=O)oc2c1 9.27 µM, O=C(O)c1cc(N/N=C/c2ccc(-c3ccc(F)cc3)o2)ccc1Cl 16.5 µM, Cc1ccc(C)c(NC(=O)c2cc(-c3cc(C)ccc3O)n[nH]2)c1 5.21 µM, Fc1ccc(/C=C/c2nnc(-c3cccs3)o2)cc1 2.07 µM, O=C(CNC(=O)c1cccs1)c1ccc(Br)cc1 3.29 µM, Cc1cc(-c2nc3ncccc3o2)ccc1N 3.29 µM, C/C(=N\Nc1ccc(Cl)c(C(=O)O)c1)c1ccc2c(c1)OCO2 11.7 µM, c1ccc2c(c1)CCN(C1=Nc3cccc4cccc1c34)C2 18.5 µM, Clc1ccc2c(c1)[C@H]1OCC[C@H]1[C@@H](c1ccco1)N2 5.85 µM, COc1ccccc1OCCNC(=O)c1ccc2c(c1)CCC2 5.85 µM, CCC(=O)c1ccc(OCc2ccccc2)c(OC)c1 6.56 µM, CCCNC(=O)c1cccc(COc2ccccc2OC)c1 2.07 µM, COc1ccccc1OCCNC(=O)c1ccc(Br)cc1 16.5 µM, Cc1ccc(OCCNC(=O)c2ccc(C)cc2)cc1 14.7 µM, Clc1cccc(Cl)c1Cn1ccc(C2CC2)n1 10.4 µM, O=C(NCc1ccccc1)c1c[nH]c2cc3c(cc2c1=O)OCCO3 2.33 µM, Cc1cc(O)ccc1N/C=C/c1onc(C)c1[N+](=O)[O-] 1.04 µM, Cc1ccc(N/C=C/c2onc(C)c2[N+](=O)[O-])cc1 0.185 µM, O=C(c1ccc2ccccc2n1)N1CCN(c2ccccc2Cl)CC1 16.5 µM, Oc1ccccc1N1CCN(c2ccc3ccccc3n2)CC1 0.826 µM, CN(C)c1cnn(-c2ccccc2)c(=O)c1Cl 14.7 µM, CC(=O)Nc1ccc(OCC(O)Cn2ccnc2)cc1 (centres undefined) 16.5 µM, COc1ccc(-c2cnc3ccccc3n2)cc1NC(=O)CNC(=O)c1ccccc1 6.56 µM, CCOC(=O)c1ccc2c(c1)NCc1cccc(OC)c1O2 3.29 µM, CCN(CC)c1ccc(/C=N/N2CCOCC2)c(O)c1 2.93 µM, Cc1cccc(NC(=O)Nc2cc(C)cc(C)n2)c1 0.736 µM, Cc1ccc(NC(=O)Nc2cccc(C)n2)cc1 2.07 µM, CSc1ccc(NC(=O)Nc2cc(C)ccn2)cc1 0.104 µM, COc1cccc(NC(=S)Nc2cc(C)cc(C)n2)c1 4.65 µM
